Data as given in article PMC6212790, “How bacterial xenogeneic silencer rok distinguishes foreign from self DNA in its resident genome”.
The full ranking holds about 33,000 sequences; the median of “e-score” is about -0.038, and the highest 2% start at about 0.33. Only a selection was taken, and the highest values are over-represented in it overall.

biological target: T1, GST-Rok-C97-191 (Bacillus subtilis subsp. subtilis str. …, UniProt O34857 97-191); test: protein binding microarray; Rok is a gene silencer of Bacillus subtilis; high values mean tight binding; settings: protein: recombinant; tags: GST (pTH5325, pDEST15-Magic modified); dsDNA, one strand shown
T1 sequence: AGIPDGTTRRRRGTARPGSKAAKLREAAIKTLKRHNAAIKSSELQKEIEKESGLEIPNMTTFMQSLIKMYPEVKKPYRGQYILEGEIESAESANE
In short: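 Each has a 25-mer constant primer and a 35-mer variable part from a de Bruijn sequence of order 10, covering every non-palindromic 8-mer at least 32 times (palindromic 16). Preference for each 8-mer is given as a rank-based, unitless enrichment score (E-score). Its range runs from 0.5 (most favored) to −0.5 (most disfavored).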

Sequence | binding signal
TACTACTA | 0.44 E-score
CAAAACTC | 0.162 E-score
AATACACA | 0.173 E-score
GTTTTATA | 0.122 E-score
GTATACCA | 0.267 E-score
GGTAGATA | 0.432 E-score
GAAAGAAC | 0.0785 E-score
ATACCTAG | 0.253 E-score
AAATTACC | 0.365 E-score
TAGTTTCA | 0.361 E-score
AGAATGCA | 0.038 E-score
ATAGATTG | 0.304 E-score
GCATCTGA | -0.0514 E-score
CAAGCCTG | -0.132 E-score
GGAAACTA | 0.354 E-score
TTCTACAA | 0.362 E-score
CATTAAGG | -0.0335 E-score
ATGCCCTA | -0.00598 E-score
AAAGGTCA | -0.146 E-score
TAATGTAA | 0.357 E-score
CAGTTTCA | -0.125 E-score
GACTAGCA | 0.101 E-score
ATAATATG | 0.244 E-score
CCAAGTTC | -0.0242 E-score
CGTAGTTC | 0.213 E-score

Sequence | binding signal
GACTACAA | -0.00391 E-score
CTTAGCGC | 0.0409 E-score
CATCTACG | -0.0119 E-score
TATTTACA | 0.235 E-score
CCTTCTAC | 0.235 E-score
GAAACTAC | 0.46 E-score
CAAATATC | 0.231 E-score
TACATATA | 0.349 E-score
ATAAGAAT | 0.215 E-score
ACTACAAT | 0.329 E-score
GTAGATAA | 0.397 E-score
CAGGGCCA | -0.145 E-score
ATGTCGCC | -0.0714 E-score
CGTTCCTA | 0.0168 E-score
CGTCCACC | -0.198 E-score
AGTAGTCA | 0.259 E-score
AACCTAAA | 0.0757 E-score
ATAGTTGC | 0.306 E-score
ACTGACGG | -0.0188 E-score
CACCGATA | 0.152 E-score
AATGGTAT | 0.328 E-score
CTAACTAG | 0.268 E-score
AGTACTTG | 0.296 E-score
GATAGAGA | 0.104 E-score
CGACCGGA | -0.00838 E-score

Sequence | binding signal
CTGTATAA | 0.215 E-score
AGGTGAAG | -0.109 E-score
AATACTAT | 0.35 E-score
AATCGTCG | -0.0319 E-score
AATGTACT | 0.296 E-score
ACTAACTA | 0.367 E-score
CCTTACCA | -0.0792 E-score
AACTAAAG | -0.0536 E-score
ATCTACAC | 0.273 E-score
CAATCTAA | 0.232 E-score
GCTATTAC | 0.285 E-score
CTACTATC | 0.344 E-score
AATATAGC | 0.349 E-score
AGTAGCAA | 0.277 E-score
CACTATCA | 0.175 E-score
AATCTACT | 0.43 E-score
TAAATGTA | 0.399 E-score
AGGAGACG | -0.19 E-score
GTTTAGTA | 0.31 E-score
CAGTGGGA | -0.131 E-score
TACTAATA | 0.298 E-score
CCGACAAC | -0.076 E-score
ATAAGAAG | 0.0784 E-score
AGCTAGGA | -0.00935 E-score
CGGTAAAA | 0.242 E-score

Sequence | binding signal
AGTTTGTA | 0.367 E-score
CAAACGCC | -0.166 E-score
GTAACTAC | 0.417 E-score
ATATATCC | 0.268 E-score
ACAAAAAA | 0.136 E-score
CATATAGA | 0.144 E-score
AGTAATAT | 0.386 E-score
CCTACATC | 0.187 E-score
TACTGGCA | 0.0047 E-score
AATTTCGC | 0.151 E-score
ACTAGTAC | 0.393 E-score
ATAATTTC | 0.36 E-score
GATATATC | 0.403 E-score
ATTATAGC | 0.189 E-score
GCTCGAGC | -0.176 E-score
CGGAGACG | -0.133 E-score
CTCGCTCA | -0.0517 E-score
GCATATAC | 0.18 E-score
ACGATGCT | 0.0784 E-score
CCTATCGA | 0.117 E-score
GAGAATGA | 0.00699 E-score
CCAGTACA | 0.0219 E-score
CATCTGAA | -0.0216 E-score
AGCGACCT | 0.06 E-score
AACAGAGG | -0.0648 E-score

Sequence | binding signal
GTACTAAA | 0.329 E-score
ATACATAT | 0.377 E-score
TGCGCTAA | -0.0024 E-score
CAAAGTAG | 0.194 E-score
AGTAGCTC | 0.14 E-score
CACTACTA | 0.344 E-score
AATTGTAC | 0.211 E-score
CTGTCCCA | -0.0317 E-score
GTCCCTGA | -0.188 E-score
ACCTACTC | 0.0493 E-score
CAATAGTA | 0.33 E-score
ATAAACTA | 0.359 E-score
ATTACCAC | 0.181 E-score
GCGACCCA | 0.134 E-score
TCCTGCGA | -0.149 E-score
ATAGAATC | 0.274 E-score
GGCAAGTA | 0.0714 E-score
TCCGAGCA | 0.113 E-score
GATTTGTA | 0.176 E-score
GACCGCTA | 0.0642 E-score
AAATACTC | 0.205 E-score
CTAATTTC | 0.272 E-score
GCTGTTTA | 0.0646 E-score
AGCGGGAG | -0.145 E-score
AAAATACC | 0.357 E-score

Sequence | binding signal
TAAAACAA | 0.0349 E-score
AGACTACT | 0.198 E-score
GTCAGAAA | 0.0136 E-score
AAGAAATA | 0.145 E-score
CATATCTC | 0.0436 E-score
TAAATCTA | 0.364 E-score
AATTTTTA | 0.167 E-score
CTGTGAGA | -0.127 E-score
AAGCAAGT | -0.0255 E-score
TGATATAA | 0.309 E-score
AAGTTCCA | -0.0431 E-score
CTAGTTCC | 0.262 E-score
CATATAGC | 0.127 E-score
GGATAGAA | 0.195 E-score
CGCCGTTC | -0.164 E-score
CTTTTTGC | -0.0956 E-score
CAATATTA | 0.204 E-score
GAAATACC | 0.289 E-score
GAATTTAC | 0.282 E-score
CCCATTAC | -0.0975 E-score
GCTCGCAA | -0.145 E-score
AGTAGTAT | 0.368 E-score
CGGAATTC | 0.0787 E-score
ATCATCTA | 0.148 E-score
CACTACCC | -0.0292 E-score

Sequence | binding signal
ACATACGC | -0.0272 E-score
ACCAGGCG | -0.1 E-score
ACTCGGTA | 0.286 E-score
AGGAGAAA | 0.073 E-score
GTTATATA | 0.31 E-score
CTAGATTC | 0.166 E-score
AGGTAGAG | 0.118 E-score
GTGCGAAC | -0.184 E-score
ATCGTAGC | -0.0487 E-score
GCAAACCA | -0.0828 E-score
GCTAGCCA | 0.153 E-score
ATACTAGC | 0.288 E-score
ATCAGTGC | -0.0896 E-score
AACAGTAG | 0.362 E-score
GTACTGTA | 0.219 E-score
TCATAGGA | 0.154 E-score
CTGGTAGA | 0.324 E-score
AGTAAATC | 0.215 E-score
AAAGTTAA | -0.0842 E-score
CGGTGCAG | -0.0983 E-score
AGAGGTTG | -0.0137 E-score
GAACTATA | 0.29 E-score
